Laboratory results from article PMC10726135, “HNF4α isoforms regulate the circadian balance between carbohydrate and lipid metabolism in the liver”.
Whole data set: some 18,000 sequences, median “log2 normalized intensity” near 0.39, cut for the highest 2% near 6.6. Many of the other results were omitted from the sample, so the highest values are more common in it than they were.

target: T1, HNF4alpha2 (COS-7 nuclear extract) (Homo sapiens, UniProt P41235 1-474); test: protein-binding microarray; COS-7 nuclear extract on double-stranded Agilent 4x180k PBM; binding buffer, salt, pH and temperature not given in the material; high values mean tight binding; conditions: chain copies: 2; label: 3' end of strand 1 on the slide; dsDNA, one strand shown
T1 sequence: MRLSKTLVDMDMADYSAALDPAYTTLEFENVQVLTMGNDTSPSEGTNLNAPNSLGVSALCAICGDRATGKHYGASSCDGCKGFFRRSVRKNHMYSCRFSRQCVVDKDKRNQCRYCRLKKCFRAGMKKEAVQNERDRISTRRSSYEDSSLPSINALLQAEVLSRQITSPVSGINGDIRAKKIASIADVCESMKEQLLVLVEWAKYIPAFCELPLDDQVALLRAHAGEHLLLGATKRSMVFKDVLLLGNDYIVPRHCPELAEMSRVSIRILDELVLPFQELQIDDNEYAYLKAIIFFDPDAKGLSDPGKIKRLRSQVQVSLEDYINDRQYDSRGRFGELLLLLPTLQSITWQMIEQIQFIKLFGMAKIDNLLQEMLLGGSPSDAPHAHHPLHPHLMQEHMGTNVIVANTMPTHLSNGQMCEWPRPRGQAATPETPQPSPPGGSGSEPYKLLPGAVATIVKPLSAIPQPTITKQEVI
Outline: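 A custom Agilent SurePrint G3 4x180k array, spotted in quadruplicate with ~44,000 test sequences as ~60-nt oligonucleotides made double-stranded, was incubated with nuclear extracts. The extracts came from COS-7 cells transiently transfected by CaPO4 with a human HNF4α isoform expression vector. Bound HNF4α was imaged on an Agilent G2565CA scanner at 2-µm resolution, and the binding signal was taken as Agilent software's background-corrected, normalized gProcessedSignal.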

Sequence	binding signal
CACTGCACCTGCCTGAACAAGTCCAGTGACGCCTAGGGAGATTAGAGTATCGGTCGA	-0.89 log2 normalized intensity
TTGTAGCCTCATTTCACCTTTGGTCTTTGGGCCTAGGGAGATTAGAGTATCGGTCGA	4.78 log2 normalized intensity
CTGACAAGTATCTCGGTCAAACCTTTGACCGCCTAGGGAGATTAGAGTATCGGTCGA	5.77 log2 normalized intensity
GGAGTTGGAACGGGGGCAAGGGTCAGAGTAGCCTAGGGAGATTAGAGTATCGGTCGA	4.26 log2 normalized intensity
TGCACTTTGACCGCTCATTTGATCCTCACAGCCTAGGGAGATTAGAGTATCGGTCGA	3.87 log2 normalized intensity
AACCTTTGCCCCAGCTGTCACCCAGCCAGAGCCTAGGGAGATTAGAGTATCGGTCGA	3.68 log2 normalized intensity
GAGTTGGGGACAAAGTTCAAGGTCCAGCCTGCCTAGGGAGATTAGAGTATCGGTCGA	5.28 log2 normalized intensity
AGGTACTAAGAGATTTGAATATGTACATGGGCCTAGGGAGATTAGAGTATCGGTCGA	1.38 log2 normalized intensity
TGATCCATTCTACCCCTGTGGTTGACCTTTGCCTAGGGAGATTAGAGTATCGGTCGA	7.8 log2 normalized intensity
CAACCAAGTCCATCTGTATTGCCTCCTTTGGCCTAGGGAGATTAGAGTATCGGTCGA	1.08 log2 normalized intensity
ATGCAAAGCCCTGGCTGACCTTTAGCCTGGGCCTAGGGAGATTAGAGTATCGGTCGA	6.54 log2 normalized intensity
CCTGCCTCTCCTCTGAGCTTCATCCTGACCGCCTAGGGAGATTAGAGTATCGGTCGA	1.62 log2 normalized intensity
TACTCATGTGGTCCTAAGACTAACCTTTGAGCCTAGGGAGATTAGAGTATCGGTCGA	6.33 log2 normalized intensity
TGATCCAGGGCAAAGGTCATAATTTGATCCGCCTAGGGAGATTAGAGTATCGGTCGA	6.34 log2 normalized intensity
TGGACAACTGTACTTTGGACTGGGGACCTGGCCTAGGGAGATTAGAGTATCGGTCGA	5.1 log2 normalized intensity
TGCCTCTTTTCTGCTTTTGGAATTTGACCTGCCTAGGGAGATTAGAGTATCGGTCGA	7.84 log2 normalized intensity
CATTGATAATTCAGTTTCATTGCACTTTGCGCCTAGGGAGATTAGAGTATCGGTCGA	4.01 log2 normalized intensity
AGATGGTCTCAGGTGGAGATAAGGAATTTGGCCTAGGGAGATTAGAGTATCGGTCGA	-0.171 log2 normalized intensity
AATCCCTTAGGCTTTTGCACTTTACTCAGAGCCTAGGGAGATTAGAGTATCGGTCGA	3.14 log2 normalized intensity
TACTTTGGACTGGGGACCTGGTCTGAGATAGCCTAGGGAGATTAGAGTATCGGTCGA	1.75 log2 normalized intensity
TTATATCAGAGGAATGTCTGACCAACCTGTGCCTAGGGAGATTAGAGTATCGGTCGA	0.0786 log2 normalized intensity
CAATCCTGGAGAAGGAGCACCAATGACCTTGCCTAGGGAGATTAGAGTATCGGTCGA	3.47 log2 normalized intensity

Sequence	binding signal
CCCAGATATCTCTGGTAAACAGCTGACAATGCCTAGGGAGATTAGAGTATCGGTCGA	-0.967 log2 normalized intensity
CCCTCCCCCCACTCAAAATAGGAGTTAAGGGCCTAGGGAGATTAGAGTATCGGTCGA	2.45 log2 normalized intensity
ACCAACCTGTCCAAAGGTCATCTGTCACTCGCCTAGGGAGATTAGAGTATCGGTCGA	5.7 log2 normalized intensity
GTGGTCCTAAGACTGACCTTTGATCATTTGGCCTAGGGAGATTAGAGTATCGGTCGA	8.56 log2 normalized intensity
CGCTCCCCGACCTCCTGCTGCAGCTCTGGGGCCTAGGGAGATTAGAGTATCGGTCGA	0.0682 log2 normalized intensity
CACATTCCTAGACCTTTGACCTTTATACCTGCCTAGGGAGATTAGAGTATCGGTCGA	7.82 log2 normalized intensity
TCTTTCAGTGTTGACCTTTGAACATTTCTTGCCTAGGGAGATTAGAGTATCGGTCGA	8.04 log2 normalized intensity
GGCCTCCCCATCCTCATGACAGTACCTCTCGCCTAGGGAGATTAGAGTATCGGTCGA	2.32 log2 normalized intensity
AGGGAGGGGAGAGGGGGTTAAAGGTTATTTGCCTAGGGAGATTAGAGTATCGGTCGA	4.97 log2 normalized intensity
GATGATCATGGCTCACTGCACCTTGACCTCGCCTAGGGAGATTAGAGTATCGGTCGA	7.34 log2 normalized intensity
GAACTGAAAGAGACCTTTGACATCACCTAAGCCTAGGGAGATTAGAGTATCGGTCGA	2.04 log2 normalized intensity
CCTAAGCCTTATTATCTGCTTTTATGACCTGCCTAGGGAGATTAGAGTATCGGTCGA	3.06 log2 normalized intensity
TACCAAGGCTCAGAGGTCAAGTCACTGCTCGCCTAGGGAGATTAGAGTATCGGTCGA	2.57 log2 normalized intensity
TCTAAGATTGGCCCTGATAATCAATCCAGCGCCTAGGGAGATTAGAGTATCGGTCGA	-0.941 log2 normalized intensity
AACTCTCAGTTTGGCTCTTATGTCCCTCCTGCCTAGGGAGATTAGAGTATCGGTCGA	1.35 log2 normalized intensity
CTTTGTTTACTTAACCTTTGATCATATGCAGCCTAGGGAGATTAGAGTATCGGTCGA	5.18 log2 normalized intensity
CTTCTCCGCGGCGGGCCCTCGACCTTTGCCGCCTAGGGAGATTAGAGTATCGGTCGA	5.07 log2 normalized intensity
ATGACCTTTGAGCAATAGGAAATGGGAGGGGCCTAGGGAGATTAGAGTATCGGTCGA	2.34 log2 normalized intensity
GGCATTAATTCTTCTTTGAAAGTTTGGTGGGCCTAGGGAGATTAGAGTATCGGTCGA	2.23 log2 normalized intensity
TGACCTTTGTCCTGGCACAACTGGATGGTGGCCTAGGGAGATTAGAGTATCGGTCGA	5 log2 normalized intensity
ATTTGAGGGTGACACTGCTCTCTCCAGGGGGCCTAGGGAGATTAGAGTATCGGTCGA	-0.738 log2 normalized intensity
GGTCTCCTTGCCCCACCCCCCACCCCAGAAGCCTAGGGAGATTAGAGTATCGGTCGA	6.86 log2 normalized intensity

Sequence	binding signal
CTGGAGTCCAAAGGTCAGCAAGCCTGGAGTGCCTAGGGAGATTAGAGTATCGGTCGA	6.88 log2 normalized intensity
CCTTTTTGGAATGTGTTTGCATGACTCATAGCCTAGGGAGATTAGAGTATCGGTCGA	1.77 log2 normalized intensity
ATGGTGGCCATTCTGATTTGATAAGATGTGGCCTAGGGAGATTAGAGTATCGGTCGA	0.774 log2 normalized intensity
TATACAAGAAAGAAAGAATGTTTGCTTCTGGCCTAGGGAGATTAGAGTATCGGTCGA	-0.716 log2 normalized intensity
CCCTAATTACATATTAACCTTTGCCCCAGCGCCTAGGGAGATTAGAGTATCGGTCGA	6.63 log2 normalized intensity
TGGAGCATGACCCTTTGCAGGTGGGAGAGGGCCTAGGGAGATTAGAGTATCGGTCGA	0.139 log2 normalized intensity
TGCCATTCTTCCAGTTGTGTGCACAAGAGGGCCTAGGGAGATTAGAGTATCGGTCGA	1.7 log2 normalized intensity
TTCAATTTTTTTGTTGTTATCCATTTAAAAGCCTAGGGAGATTAGAGTATCGGTCGA	1.04 log2 normalized intensity
TGACCTTTGCTCCAGTTCCCAATAATTTCCGCCTAGGGAGATTAGAGTATCGGTCGA	4.46 log2 normalized intensity
TGGATGGGGGAGGGGACTTCGCTGGAGGTGGCCTAGGGAGATTAGAGTATCGGTCGA	-0.382 log2 normalized intensity
ATTACATATTAACCTTTGCCCCAGCTGTCAGCCTAGGGAGATTAGAGTATCGGTCGA	5.74 log2 normalized intensity
TCCCCGTCACCCTCCCCGCCACCCCCCAGAGCCTAGGGAGATTAGAGTATCGGTCGA	7.45 log2 normalized intensity
TCTGAAAAAAGCTATCATTTGTCACTTGGAGCCTAGGGAGATTAGAGTATCGGTCGA	1.38 log2 normalized intensity
CACACACACACACACACCCCACACACCAAAGCCTAGGGAGATTAGAGTATCGGTCGA	3.12 log2 normalized intensity
AGAGCCTAGTTCATTGCAATTACTCAATAAGCCTAGGGAGATTAGAGTATCGGTCGA	-0.91 log2 normalized intensity
ACATCAGAAGTTGGACTTTGTACATTCCAAGCCTAGGGAGATTAGAGTATCGGTCGA	7.69 log2 normalized intensity
TGAATATGTACATGGACTTTGAACCAAGATGCCTAGGGAGATTAGAGTATCGGTCGA	8.36 log2 normalized intensity
ATCTCCAAACGAGACTTTGGACTTTGGACTGCCTAGGGAGATTAGAGTATCGGTCGA	11.8 log2 normalized intensity
AATGGAAGAATCACAGTGTGGGGCAAATCTGCCTAGGGAGATTAGAGTATCGGTCGA	-0.752 log2 normalized intensity
GAAGATCGCAGACTTTGGACTCTGCAAGGAGCCTAGGGAGATTAGAGTATCGGTCGA	5.8 log2 normalized intensity
CTGAGGAAGTGCTGACCTTTGGTCTAAACCGCCTAGGGAGATTAGAGTATCGGTCGA	6.27 log2 normalized intensity
TGTAACTAACAACTGACCTTGCAGGCCAGGGCCTAGGGAGATTAGAGTATCGGTCGA	-0.838 log2 normalized intensity

Sequence	binding signal
GGGCAGCCCGTGTGGGCGGGTGCAGCTTCCGCCTAGGGAGATTAGAGTATCGGTCGA	-0.675 log2 normalized intensity
ATTGGGATGGAGTAACTTGCTAAGTATAAAGCCTAGGGAGATTAGAGTATCGGTCGA	-0.531 log2 normalized intensity
ACTGTAACCTTTGCCCCCCTGGGCTCAAGCGCCTAGGGAGATTAGAGTATCGGTCGA	5.81 log2 normalized intensity
GGAGAGAGTTTGGCCCCAGTTCCCATGGACGCCTAGGGAGATTAGAGTATCGGTCGA	1.18 log2 normalized intensity
GATGTTTAGCTATCAGTGTTGACCTCTGGAGCCTAGGGAGATTAGAGTATCGGTCGA	5.32 log2 normalized intensity
TCTGGGATGTTGGGAGGAGTGGACTTTGATGCCTAGGGAGATTAGAGTATCGGTCGA	5.99 log2 normalized intensity
CTGGAAATGTTTGTAGGGACTTTGACCCCTGCCTAGGGAGATTAGAGTATCGGTCGA	9.92 log2 normalized intensity
CAACTGGTATGTTAGATTAGTGTGCAGCTTGCCTAGGGAGATTAGAGTATCGGTCGA	0.891 log2 normalized intensity
GGTCCTAAGACTAACCTTTGACCATCCACGGCCTAGGGAGATTAGAGTATCGGTCGA	5.96 log2 normalized intensity
AGGAGTGTCTTTCTCCTTGAACACAGTGTTGCCTAGGGAGATTAGAGTATCGGTCGA	1.25 log2 normalized intensity
TACCCCTGTGGTTGACCTTTAGTCTCTAGCGCCTAGGGAGATTAGAGTATCGGTCGA	6.48 log2 normalized intensity
GGACCTGAGGCTTTTGAGTCAATAATGGACGCCTAGGGAGATTAGAGTATCGGTCGA	1.21 log2 normalized intensity
GTGGACTTTGCCTGCCCATCCCGTGGACTCGCCTAGGGAGATTAGAGTATCGGTCGA	3.88 log2 normalized intensity
CCACTTTGAATCAGGAGAGCATCTGAGTGTGCCTAGGGAGATTAGAGTATCGGTCGA	1.15 log2 normalized intensity
CTGTGTCATCTGAACTCTGACCAACGCCTCGCCTAGGGAGATTAGAGTATCGGTCGA	2.73 log2 normalized intensity
CTACAGGGTATGAATTTAACCTTTGCTCTCGCCTAGGGAGATTAGAGTATCGGTCGA	6.87 log2 normalized intensity
GATACAACGGTTCAAAGGACAGACTTTGGAGCCTAGGGAGATTAGAGTATCGGTCGA	3.39 log2 normalized intensity
ATCTAAGCTGGACTTTGAACTTCATGTGTGGCCTAGGGAGATTAGAGTATCGGTCGA	7.91 log2 normalized intensity
GTGTGCAATTAGAGCAAAGGTTACTGCAGAGCCTAGGGAGATTAGAGTATCGGTCGA	2.62 log2 normalized intensity
GGACTTTGGGCTGTGTTTTGCCCCTGCAGAGCCTAGGGAGATTAGAGTATCGGTCGA	3.66 log2 normalized intensity
AGGCTGGGGCCCCATCGACCTTTGCTCCCGGCCTAGGGAGATTAGAGTATCGGTCGA	9.6 log2 normalized intensity
